Most compounds without a hit are left out; they make up all but 11% or so of the library.
Tau FP inhib: inhibitors of human tau fibril formation. hit rate 0.39% among 280,000. AID 1468. P10636. Potency, µM (series often up to 57.7 µM), for the others: at the top dose activity, negative = inhibition, usual class: inhibitors. K18 P301L tau heparin fibrillization, Alexa594 FP, 6 h; note: potency is the fitted concentration of half-maximal effect; nearly all actives have a fitted effect of over 55% in size
Target sequence (P10636 561-689 P618L limits assumed): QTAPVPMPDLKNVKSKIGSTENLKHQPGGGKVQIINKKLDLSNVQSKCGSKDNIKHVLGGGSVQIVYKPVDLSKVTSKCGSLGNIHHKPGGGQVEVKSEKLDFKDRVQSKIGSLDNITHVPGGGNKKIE
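Recombinant K18 P301L […], labeled with Alexa 594 at 0.24 uM over 15 uM unlabeled; heparin inducer 20 uM final; 37 C, 6 hr; FP endpoint.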
Tau fluor cs: counter-screen for tau fibril formation inhibitors. tau K18 P301L Alexa594 fluorescence, heparin fibrillization. Potency, µM (top dose mostly 57.7 µM), inactives show at the top dose activity change, negative = decrease. hit rate 0.93% among 280,000. AID 1463; note: potency is the fitted concentration of half-maximal effect; nearly all actives have a fitted effect of over 55% in size
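Human tau K18 P301L (15 uM unlabeled, 0.24 uM Alexa 594-labeled) in 100 mM sodium acetate pH 7 with 20 uM heparin, 6 hr at 37 C. ThT 30 uM added, 1 hr ambient; Alexa 594 FP and total fluorescence read at 555/632 nm.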
Tau fibril ThT: blocks human tau fibril formation measured by thioflavin T. recombinant tau K18 P301L (four-repeat tau fragment), heparin-induced fibrillization, ThT fluorescence. AID 1460. Potency, µM (titrated, usually from 57.4 µM), without a hit: top-dose activity, negative = inhibition, most hits filed as inhibitors. hit rate 2.1% among 270,000; note: potency is the fitted concentration of half-maximal effect; nearly all actives have a fitted effect of over 55% in size
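Heparin-induced (20 uM) aggregation of recombinant human K18 P301L tau, 15 uM unlabeled with 0.24 uM labeled, pH 7 acetate buffer, 6 hr at 37 C with compound. Fibrils quantified by 30 uM ThT fluorescence after 1 hr ambient incubation.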
FBPA coupling cs: coupling enzyme interference in Giardia aldolase counter-screen; coupling enzyme system counterscreen, AmpLite Red fluorescence; hit rate 0.67% among 290,000; activity change, negative = inhibition, % at 58.2 µM, hits read low; in the data active = activity change below about -30%
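Coupling enzymes only (glyceraldehyde-3-phosphate) + compound, at 57.5 uM final, 10 min RT; add substrate/coupling/AmpLite Red mix, 20 min RT; fluorescence ex 525/em 598 nm. Actives flag coupling-system interference.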
Sfp inh: blocks B. subtilis Sfp PPTase activity; Q9F4F7; Biochemical Sfp PPTase activity, qHTS; Potency, µM, inactives show largest response in the series, negative = inhibition, actives largely listed as inhibitors; hit rate 3.5% among 310,000; AID 1490;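 note: the enzyme is Sfp with the accession as filed and its product quenches rhodamine fluorescence; potency is the fitted concentration of half-maximal effect; 0% = enzyme reaction without inhibitor and -100% = no enzyme wells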
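Sfp 15 nM + cpd, 15 min RT; start w/ rhodamine-CoA 5 uM, BHQ-2-YbbR 12.5 uM (final); 50 mM Hepes pH 7.6, 10 mM MgCl2, 0.01% NP-40, 0.01% BSA; read 525/598 nm at 0 and 30 min.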
G9a block: inhibitors of human histone lysine methyltransferase G9a; hit rate 8.8% among 350,000; AID 504332; Q96KQ7; Potency, µM (series often up to 102 µM), for inactives: at the top dose activity, negative = inhibition, hits mostly inhibitors; G9a H3K9 monomethylation, AlphaScreen, 2 h; note: potency is the fitted concentration of half-maximal effect; nearly all actives have a fitted effect of over 75% in size
Target sequence (Q96KQ7 913-1193 limits assumed): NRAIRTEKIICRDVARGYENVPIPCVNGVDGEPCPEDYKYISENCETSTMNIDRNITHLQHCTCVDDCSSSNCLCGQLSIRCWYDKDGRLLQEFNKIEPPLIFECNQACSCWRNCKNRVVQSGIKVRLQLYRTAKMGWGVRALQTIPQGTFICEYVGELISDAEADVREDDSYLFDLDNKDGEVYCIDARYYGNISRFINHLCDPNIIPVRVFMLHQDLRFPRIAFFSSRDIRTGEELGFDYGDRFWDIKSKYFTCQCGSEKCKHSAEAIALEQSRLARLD
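Chemiluminescent proximity detection of H3K9 monomethylation, read after 10 min bead incubation in the dark. Reaction: 20 nM G9a, 500 nM biotin-H3K9 peptide, 20 uM SAM cofactor, 2 h, room temperature, following 15 min enzyme-compound preincubation.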
Starred values were filed as active, the others as inactive; ? = inconclusive; . = not tested or not shown; ! = not confirmed by another sample; [ ] = dose if it differs, or a comment. Unless noted, calls come from the whole dose curve; as a rule, active = well fitted curve in the direction sought with a large enough effect; inconclusive = small, poorly fitted or top-dose-only effect, or another doubt; inactive = no such curve, though single readings can be large; an effect the other way counts as inactive or inconclusive. Unless noted, % is set by controls: 0 for no effect and ±100 for the full control effect.

SMILES	Tau FP inhib	Tau fluor cs	Tau fibril ThT	FBPA coupling cs	Sfp inh	G9a block
O=C(O)c1cccc2c1NC(c1cccc([N+](=O)[O-])c1)C1CC(Sc3ccccc3[N+](=O)[O-])C(Cl)C21 (configuration not stated)	?	?	32µM*	12	40µM*	16µM*
COc1cccc(N2C(=O)CC(=O)NC2=O)c1	-10%	-8%	?	1	-22%	?
C=C(C)[C@]12C[C@@H](C)[C@@]34OC(Cc5ccccc5)(O[C@@H]1[C@@H]3C=C(COC(=O)Cc1cc(I)c(O)c(OC)c1)C[C@]1(O)C(=O)C(C)=C[C@@H]41)O2	10%	?	?	-6	34%	-4%[59 µM]
Cn1c(O)c(/C=N/N2CCOCC2)c(=O)n(-c2ccccc2)c1=S	-7%	-7%	-5%	1	-8%	-39%
S=c1[nH]nc(C2CC2)n1Cc1ccccc1	?	-2%	5%	-7	56µM*	6.3µM*
CC(C)c1cc2c(c(O)c1O)[C@]1(C(=O)O)CCCC(C)(C)C1CC2 (some centres not stated)	?	?	28µM*	-15	-108%	-38%[2.33 µM]
COc1ccccc1N1CCN(Cc2ccc(F)cc2)CC1	-1%	-8%	0%	1	6%	-34%
CCN1C(=O)C(=Cc2cc(C)n(C3CC3)c2C)C(=O)N(CC)C1=S	-4%	-5%	?	-1	?	50µM*
CSc1nn(-c2ccc(C(=O)OCC(=O)NC(=O)NC(C)C)cc2)c(=S)s1	-2%	?	-10%	1	-6%	-19%[59 µM]
NC(Cn1ccc(=O)[nH]c1=O)C(=O)O (configuration not stated)	2%	2%	4%	.	.	11%[12.7 µM]
CNNC	-16%	-10%	?	-18	11µM*	.
CC1(C)C(=O)[C@@H]2OC2[C@@]2(C)C1CC(O)[C@]1(C)C2CC[C@@]2(C)C(c3ccoc3)OC(=O)C3OC312 (some centres not stated)	-6%	-15%	-15%	-1	-11%	.
CCC(C)c1ccc(N2C(=O)NC(=O)/C(=C/c3cccn3CCOc3ccc(C)cc3)C2=O)cc1 (configuration not stated)	-10%	-16%	?	1	12%	27%[59 µM]
OCCN1CCN(CCCN2c3ccccc3Sc3ccc(C(F)(F)F)cc32)CC1	6%	?	?	-4	-6%	11µM*!
CC(=O)[C@H]1CC[C@H]2[C@@H]3CC[C@H]4C[C@](C)(O)CC[C@]4(C)[C@H]3CC[C@]12C	.	.	.	.	3%	7.9µM*!
COC(=O)COc1ccc(/C=C2\C(=O)NC(=S)N(c3ccc(C)cc3)C2=O)cc1OC	.	.	.	5	40µM*	11µM*
CCN(CC)CCNCC(=O)Nc1ccc(Cl)cc1C(=O)c1ccccc1	4%	-4%	-13%	-1	56µM*	?
CC(C)CN1CC[C@@]2(CCCN(C(=O)Oc3ccccc3)C2)C1	.	.	.	2	-4%	6%[12.7 µM]
CN1CCc2cc(O)cc3c2[C@H]1Cc1ccc(O)c(O)c1-3	.	.	.	.	.	1.7µM*
CN1CCc2cc3c(c4c2C1Cc1ccccc1-4)OCO3 (configuration not stated)	.	.	.	-35*	-27%	5%[0.501 µM]
CCC(=O)Nc1nc2ccccc2n1CCN(C)C	-4%	-8%	-7%	-4	-13%	32µM*
Oc1cc(O)c2c(c1)OC(c1cc(O)c(O)c(O)c1)C(O)C2 (configuration not stated)	?	?	25µM*	-19	-77%	?
CN(C)C(=S)SC(=S)N(C)C	-5%	-1%	-10%	-1	11µM*	2.5µM*
C=CCN1CC[C@@]23c4c5ccc(O)c4O[C@H]2/C(=N\N=C2/CC[C@@]4(O)[C@H]6Cc7ccc(O)c8c7[C@@]4(CCN6CC=C)[C@@H]2O8)CC[C@]3(O)[C@@H]1C5	-2%	-8%	-14%	0	-10%	.
COc1ccc(OC)c(CN2CCN(C(=O)Cc3ccccc3)CC2)c1	.	.	.	-2	-40%	5µM*
O=C(Nc1ccc2nc(-c3cccs3)c(-c3cccs3)nc2c1)NC1CC1	22µM*	?	?	-1	11%	-2%[59 µM]
Cc1nc2ccc(P(=O)(O)O)cc2s1	6%	6%	2%	2	-81%	45µM*

Compound activity: PubChem BioAssay, National Center for Advancing Translational Sciences (NCATS)
